Screens as filed in PubChem.
HPGD block: blocks human HPGD enzyme activity. P15428. purified HPGD, NADH fluorescence kinetic, PGE2 substrate. Potency, µM, usual class: inhibitors. 150,000 tested, 4.3% active; active = well fitted inhibition curve with a large enough effect, not every such curve was filed as active; inconclusive = small, poorly fitted or top-dose-only effect, or another doubt; inactive = no such curve, though single readings can be large or run the other way
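NADH formation kinetics: reaction with 30 uM PGE2 and 1 mM NAD+ (final), 20 nM enzyme, Tris-HCl pH 8 with Tween 20, after 15 min compound preincubation at room temperature. Fluorescence change, last versus first of five reads.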
IMPase cell inh: membrane-permeable compound that blocks inositol monophosphatase | AID 901 | CHO-M1 cells, IP1 accumulation, HTRF TR-FRET ratio | 120,000 tested, under 10 active | inhibition (IP1 accumulation), % at 46.1 µM | P97697; active = well fitted curve in the direction sought with a large enough effect in the signal ratio, not every such curve was filed as active; inconclusive = small, poorly fitted or top-dose-only effect, or a change in a side signal; inactive = no such curve, though single readings can be large or run the other way; the % refers to the signal ratio;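 also: cells stimulated with carbachol in lithium chloride buffer; higher means more IMPase inhibition seen as more IP1 and lower FRET ratio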
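In this qHTS, compounds (final up to 46 uM) act on CHO-M1 cells that are then activated through the M1 receptor with carbachol, in pH 7.4 buffer containing 50 mM LiCl, for 30 min. IP1 accumulation is quantified by the IP-One immunoassay.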
ALDH1A1 inh: ALDH1A1 (human) enzyme inhibition. P00352. Purified ALDH1A1, NADH fluorescence, propionaldehyde substrate. Potency, µM (doses to about 75.3 µM), most hits filed as inhibitors. 220,000 tested, 7.3% active; active = well fitted inhibition curve with a large enough effect, not every such curve was filed as active; inconclusive = small, poorly fitted or top-dose-only effect, or another doubt; inactive = no such curve, though single readings can be large or run the other way
NPSR antagonist: neuropeptide S receptor (human) antagonism, cAMP; CHO-NPSR cells, cAMP TR-FRET, antagonist mode; Potency, µM (series often up to 38.3 µM), hits mostly inhibitors; 220,000 tested, 1% active; AID 1461; also: nearly all actives have a fitted effect of over 50% in size
Target sequence (Q6W5P4 whole entry, looked up): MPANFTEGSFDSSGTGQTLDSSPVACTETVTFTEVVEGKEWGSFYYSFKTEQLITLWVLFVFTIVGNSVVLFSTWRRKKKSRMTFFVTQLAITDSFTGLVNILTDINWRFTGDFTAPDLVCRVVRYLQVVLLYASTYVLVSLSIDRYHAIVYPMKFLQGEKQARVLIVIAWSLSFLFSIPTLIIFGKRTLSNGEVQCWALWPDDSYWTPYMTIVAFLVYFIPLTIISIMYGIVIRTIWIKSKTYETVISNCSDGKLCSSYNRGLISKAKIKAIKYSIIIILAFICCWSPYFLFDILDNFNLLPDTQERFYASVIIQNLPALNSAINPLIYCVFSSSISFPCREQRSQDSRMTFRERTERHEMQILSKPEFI
IMPase Li cell: IMPase inhibition in cells with lithium potentiation. CHO-M1 cells, IP1 TR-FRET (IP-One), carbachol + lithium. Potency, µM (series often up to 59.4 µM), usual class: inhibitors. 210,000 tested, 0.35% active. AID 1457;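 also: IP1 builds up when IMPase is blocked and the TR-FRET signal falls; nearly all actives have a fitted effect of over 50% in size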
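CHO cells stably expressing M1 receptor (2000/well) were cultured 16–30 h, then exposed to compounds with a small lithium addition for 30 min at 37C. IP1 was measured by TR-FRET competition; AC50 from Hill fits.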
PNC inhibitor: blocks assembly of the perinucleolar compartment; activity change (PNC), negative = inhibition, % at 10 µM; 140,000 tested, 3.1% active; PC3M PTB-GFP, PNC prevalence imaging, 16 h; hits give low values;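 active = readout at or below -70, meaning at least 70% loss of cells showing the perinucleolar compartment, a nuclear body marking cancer cells; inconclusive = readout between -30 and a set limit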
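PC3M cells stably expressing PTB-GFP, 750–1000 cells/well, treated 16 h at 37 °C with compound (23 nl of library stock), in duplicate. After paraformaldehyde fixation and Hoechst stain, imaged at 20x; PNC prevalence scored by image analysis.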
Hits are given with their value; – = inactive; ? = inconclusive; · = no result given; [ ] = dose if it differs, or a comment. Shown are actives, neighbours in structure and some others; about 11% of the full set was active somewhere. Unless noted, calls follow the shape of the dose curve; as a rule, active = well fitted curve in the direction sought with a large enough effect; inconclusive = small, poorly fitted or top-dose-only effect, or another doubt; inactive = no such curve, though single readings can be large; an effect the other way counts as inactive or inconclusive.

SMILES | HPGD block | IMPase cell inh | ALDH1A1 inh | NPSR antagonist | IMPase Li cell | PNC inhibitor
O=C(Nc1nccs1)c1cc(Cl)nc2ccccc12 | · | · | ? | – | · | ·
O=S1(=O)C=C(Sc2nnc(-c3ccccc3)o2)c2ccccc21 | 14µM | ? | 22µM | ? | ? | ?
O=C(Nc1ccccc1)Nc1nnc(CSCc2ccccc2Cl)s1 | – | – | – | – | – | -88
CC1(C)O[C@@H]1COc1c2ccoc2cc2oc(=O)ccc12 | – | · | ? | – | – | –
CN1CCN(C(=O)c2ccc(CN(c3ccccc3)S(=O)(=O)c3ccccc3)cc2)CC1 | · | · | – | – | – | ·
CS(=O)(=O)N(Cc1ccc(C(=O)NN=C2CCCCCC2)cc1)c1ccccc1 | – | · | 15.8µM | – | – | –
CCN(CC)C(=O)C(=O)N/N=C/c1ccc(Cl)cc1Cl | · | · | – | – | – | ·
CCOC(=O)CC1C(=O)NCCN1S(=O)(=O)c1cc(Cl)c(Cl)cc1Cl (configuration not stated) | – | – | – | – | – | -98.3
Cn1c(=O)c2[nH]c(SCCN3CCOCC3)nc2n(C)c1=S | 5.62µM | · | –[13.5 µM] | · | – | ·
O=C(CSc1nnc(C2CC2)n1-c1ccccc1)NCc1ccco1 | – | – | – | – | – | –
Cc1cc(C)nc(N(C#N)Cc2ccccc2Cl)n1 | – | – | 14µM | – | – | –
CC1(C)Cc2c(C#N)c(N3CCN(C(=O)c4ccco4)CC3)nc(-c3ccco3)c2CS1 | ? | – | – | 10µM | – | –
O=C(NC1CCCCC1)c1sc(=S)n2c1[nH]c(=O)c1ccccc12 | 13µM | – | 3.2µM | – | – | –
O=c1c2ccccc2nnn1Cc1ccc(Br)cc1 | · | · | – | – | – | ·
CC(=O)c1ccc(NC(=O)CN2CCN(c3ncccn3)CC2)cc1 | – | – | 8.9µM | – | – | –
S=C1NCCc2ccccc2C1c1ccccc1 (configuration not stated) | 40µM | ? | – | – | – | –
O=C(c1ccco1)N1CCN(c2ncnc3scc(-c4ccccc4)c23)CC1 | – | – | 11µM | – | – | –
COc1c(C)cc(C(=O)C2CCCN(C(=O)c3cccc(-n4cccn4)c3)C2)cc1C (configuration not stated) | · | · | ? | – | · | ·
O=[N+]([O-])c1ccc(OC(F)F)c(/C=N/n2cnnc2)c1 | · | · | – | – | · | ·
O=C(NCC1CCCO1)c1cc(-c2ccccc2)on1 (configuration not stated) | ? | – | – | – | – | ?
CC1CCCC(C)N1C(=O)Cn1c(=O)sc2ccccc21 (configuration not stated) | – | – | – | – | – | –
CCN(CC)c1ccc2c(c1)OC(N)=C(C#N)C2c1cccnc1 (configuration not stated) | – | – | – | ? | – | -99
CC1=C(CC(=O)c2ccc(Cl)cc2)C(=O)c2ccccc2C1=O | – | – | 2.5µM | – | – | –
COc1ccc(C)cc1NC(=O)C(OC(=O)c1cc(C)oc1C)c1ccccc1 (configuration not stated) | – | – | – | – | – | ?
O=C(C[n+]1cn(C(F)F)c2ccccc21)c1ccc(Br)cc1 | · | · | 8.9µM | – | – | ·
SMILES | HPGD block | IMPase cell inh | ALDH1A1 inh | NPSR antagonist | IMPase Li cell | PNC inhibitor
CC(=O)N(C(C)=O)n1c(/C=C/c2cccc([N+](=O)[O-])c2)nc2ccccc2c1=O | · | · | – | – | – | ·
O=c1cc(-c2ccccc2F)oc2ccccc12 | 13µM | – | – | – | – | –
Cc1cccc(C(=O)NC(=S)NNC(=O)c2ccccc2Cl)c1 | – | · | 22µM | – | – | –
O=C(Nc1nc2c(s1)CCCC2)c1cc(-c2ccc3c(c2)OCO3)nc2ccccc12 | ? | – | – | – | – | ?
CC(Nc1oc(-c2ccccc2)nc1-c1cccc2ccccc12)c1ccccc1 (configuration not stated) | – | · | – | · | – | ·
CC1=CC2=NC(=O)/C(=C\c3cccn3CCOc3ccccc3C)C(=N)N2O1 | · | · | ? | 10µM | – | ·
COC(=O)CN1C(=S)N(c2ccc(OC)cc2)C(=O)/C1=C/c1ccc(N2CCOCC2)cc1 | · | · | ? | – | – | ·
CCCCN(CC)Cc1c(O)ccc2c3c(c(=O)oc12)CCC3 | · | · | · | – | · | ·
O=C(CCN1CCCCC1)NNC(=S)NC(=O)c1ccc(Br)cc1 | · | · | 28µM | – | – | ·
COc1ccc(OC)c(N(CC(=O)Nc2cccnc2)S(=O)(=O)c2ccc(OC)c(OC)c2)c1 | 16µM | – | – | – | – | -109
